# Laboratory results from PubChem BioAssay.
# Active and inactive are the calls of the source. Rule as the data show it: active = fold change permeability below about 0.7 or above about 1.3; inactive = in between.
# Assay: modulators of brain endothelial barrier permeability, primary screen, cell-based, FITC-avidin fluorescence, HTS (AID 1963498); also: test concentration not given here
# Settings: actives lie on both sides
row,Compound,fold change permeability
1,C[C@H](Cc1ccc(O)c(O)c1)[C@@H](C)Cc1ccc(O)c(O)c1,1 (inactive)
2,COc1ccccc1N1CCN(CCN(C(=O)C2CCCCC2)c2ccccn2)CC1,2 (active)
3,CN[C@H](CC(C)C)C(=O)N[C@H]1C(=O)N[C@@H](CC(N)=O)C(=O)N[C@H]2C(=O)N[C@H]3C(=O)N[C@H](C(=O)N[C@H](C(=O)O)c4cc(O)cc(O)c4-c4cc3ccc4O)[C@H](O)c3ccc(c(Cl)c3)Oc3cc2cc(c3O[C@@H]2O[C@H](CO)[C@@H](O)[C@H](O)[C@H]2O[C@H]2C[C@](C)(N)[C@H](O)[C@H](C)O2)Oc2ccc(cc2Cl)[C@H]1O,1.6 (active)
4,CCSC(=N)N,1.1 (inactive)
5,CC(CCc1ccc(O)cc1)NCCc1ccc(O)c(O)c1 (stereo unspecified),1.2 (inactive)
6,COc1cc(O)c(C)c(O)c1C(=O)CCc1ccccc1,1.8 (active)
7,COc1ccc(-c2csc(NC(=O)[C@H]3CCCCN3S(=O)(=O)c3ccc(C)cc3)n2)cc1,0.9 (inactive)
8,Clc1ccc(Cn2c(CN3CCCC3)nc3ccccc32)cc1,1.2 (inactive)
9,COC(=O)C1=C(C)NC(C)=C(C(=O)OC)C1c1cccc(NC(=O)NCCCN2CCC(c3cccc(OC)c3)CC2)c1,1.2 (inactive)
10,NC(=O)c1ccccc1,1.2 (inactive)
11,Cc1[nH]c(=O)c(C#N)cc1-c1ccc2nccn2c1,0.8 (inactive)
12,CN[C@H](CC(=O)O)C(=O)O,0.8 (inactive)
13,O=C(O)/C=C/c1cnc[nH]1,1.4 (active)
14,O=C(CCCN1CCC(O)(c2ccc(Cl)cc2)CC1)c1ccc(F)cc1,1.2 (inactive)
15,Cc1nc(C(=O)N2CCC[C@H]2Cc2nnc(-c3ccccc3)o2)c(-c2ccccc2F)s1,1 (inactive)
16,S=C(S)N1CCCC1,1 (inactive)
17,NC1(C(=O)O)CC1,0.9 (inactive)
18,NS(=O)(=O)c1cc2c(cc1Cl)NC(C1CC3C=CC1C3)NS2(=O)=O (stereo unspecified),1.3 (active)
19,C[C@H]1C[C@H]2[C@@H]3CCC4=CC(=O)C=C[C@]4(C)[C@@]3(Cl)[C@@H](O)C[C@]2(C)[C@@]1(O)C(=O)CO,1.2 (inactive)
20,CC(C)(CO)Cc1cc(C(C)(C)C)c(O)c(C(C)(C)C)c1,1.1 (inactive)
21,C[N+](C)(C)CCOC(=O)CCC(=O)OCC[N+](C)(C)C,0.9 (inactive)
